Results reported in PubChem BioAssay.

Assays:
[1] = biological target: Tumor necrosis factor receptor superfamily member 10B (Homo sapiens) (UniProt O14763); test: viability loss of caspase-8 NB7 cells with TRAIL – with/without TRAIL, luminescence panel, confirmation (AID 651596); details: NB7 neuroblastoma + caspase-8, TRAIL sensitization, NB7 Caspase-8, with TRAIL, mean of runs, at 10 µM, stronger effect = higher value
[2] = as above; details: NB7 neuroblastoma + caspase-8, without TRAIL, NB7 Caspase-8, without TRAIL, mean of runs, at 10 µM

Sequence of Tumor necrosis factor receptor superfamily member 10B (Homo sapiens) (O14763 whole entry, looked up): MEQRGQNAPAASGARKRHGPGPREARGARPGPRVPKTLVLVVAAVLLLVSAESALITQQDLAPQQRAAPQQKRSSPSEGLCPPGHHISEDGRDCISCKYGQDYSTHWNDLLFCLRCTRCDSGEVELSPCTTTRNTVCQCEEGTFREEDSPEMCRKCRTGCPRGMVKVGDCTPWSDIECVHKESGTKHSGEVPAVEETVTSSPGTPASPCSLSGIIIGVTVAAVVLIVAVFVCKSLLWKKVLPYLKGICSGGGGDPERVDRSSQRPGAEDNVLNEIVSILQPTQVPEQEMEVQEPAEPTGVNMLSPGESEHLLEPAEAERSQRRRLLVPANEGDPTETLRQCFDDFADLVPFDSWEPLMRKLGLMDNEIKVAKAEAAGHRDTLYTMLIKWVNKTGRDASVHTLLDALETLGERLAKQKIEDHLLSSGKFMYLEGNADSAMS

Row | SMILES | activity [1] [%] | activity [2] [%]
1 | CC(C)Cc1ccc(C(C)CC2=CCC(CN(C)C)C2=O)cc1 (stereo not given) | 86.2 | 91.8
2 | O=C(Nc1ccc2nc(-c3ccco3)[nH]c2c1)c1cccs1 | 72.4 | 80.6
3 | NC(=S)NN=C1c2cc(OCCN3CCOCC3)ccc2-c2ccc(OCCN3CCOCC3)cc21 | 99 | 99.5
4 | Cn1c(C(=O)NCCC2=CCCCC2)cc2c(=O)n3ccccc3nc21 | 59.6 | 57.7
5 | Cc1noc(N)c1C(=O)Nc1ccc(C(C)(C)C)cc1 | 46.1 | 48.9
6 | N/C(=N\OC(=O)c1ccc2ccccc2c1)c1ccccc1Cl | 99.4 | 99.2
7 | O=C(NNc1nc(=O)c2cccnc2s1)c1ccccc1O | 45.7 | 43.9
8 | COc1cc2c3nnc(-c4ccc(F)cc4)c-3cn(Cc3ccc(C)cc3)c2cc1OC | 24.2 | 60.6
9 | COc1ccc(NC(=O)c2cc3ccc(O)cc3o/c2=N\O)cc1 | 77.8 | 77.1
10 | COc1ccc2nc(-c3ccccn3)ccc2c1 | 82.1 | 77.5
